Test results taken from the supplement of paper PMC11732987, “Enantioselective OTUD7B fragment discovery through chemoproteomics screening and high-throughput optimisation” (Communications Chemistry, 2025).

Assays:
Assay in all cases: log2 ratio of Biotin-Ahx-Ub-VS probe labelling (fragment/DMSO); higher = less target engagement (more negative = stronger competition), active = hit call of the paper (q ≤ 0.05, log2 ratio ≤ -1)
Settings in all cases: compound concentration: 200 uM; treatment time: 3 h
USP19 = biological target: T1, USP19 (UniProt O94966)
T1 sequence (whole entry): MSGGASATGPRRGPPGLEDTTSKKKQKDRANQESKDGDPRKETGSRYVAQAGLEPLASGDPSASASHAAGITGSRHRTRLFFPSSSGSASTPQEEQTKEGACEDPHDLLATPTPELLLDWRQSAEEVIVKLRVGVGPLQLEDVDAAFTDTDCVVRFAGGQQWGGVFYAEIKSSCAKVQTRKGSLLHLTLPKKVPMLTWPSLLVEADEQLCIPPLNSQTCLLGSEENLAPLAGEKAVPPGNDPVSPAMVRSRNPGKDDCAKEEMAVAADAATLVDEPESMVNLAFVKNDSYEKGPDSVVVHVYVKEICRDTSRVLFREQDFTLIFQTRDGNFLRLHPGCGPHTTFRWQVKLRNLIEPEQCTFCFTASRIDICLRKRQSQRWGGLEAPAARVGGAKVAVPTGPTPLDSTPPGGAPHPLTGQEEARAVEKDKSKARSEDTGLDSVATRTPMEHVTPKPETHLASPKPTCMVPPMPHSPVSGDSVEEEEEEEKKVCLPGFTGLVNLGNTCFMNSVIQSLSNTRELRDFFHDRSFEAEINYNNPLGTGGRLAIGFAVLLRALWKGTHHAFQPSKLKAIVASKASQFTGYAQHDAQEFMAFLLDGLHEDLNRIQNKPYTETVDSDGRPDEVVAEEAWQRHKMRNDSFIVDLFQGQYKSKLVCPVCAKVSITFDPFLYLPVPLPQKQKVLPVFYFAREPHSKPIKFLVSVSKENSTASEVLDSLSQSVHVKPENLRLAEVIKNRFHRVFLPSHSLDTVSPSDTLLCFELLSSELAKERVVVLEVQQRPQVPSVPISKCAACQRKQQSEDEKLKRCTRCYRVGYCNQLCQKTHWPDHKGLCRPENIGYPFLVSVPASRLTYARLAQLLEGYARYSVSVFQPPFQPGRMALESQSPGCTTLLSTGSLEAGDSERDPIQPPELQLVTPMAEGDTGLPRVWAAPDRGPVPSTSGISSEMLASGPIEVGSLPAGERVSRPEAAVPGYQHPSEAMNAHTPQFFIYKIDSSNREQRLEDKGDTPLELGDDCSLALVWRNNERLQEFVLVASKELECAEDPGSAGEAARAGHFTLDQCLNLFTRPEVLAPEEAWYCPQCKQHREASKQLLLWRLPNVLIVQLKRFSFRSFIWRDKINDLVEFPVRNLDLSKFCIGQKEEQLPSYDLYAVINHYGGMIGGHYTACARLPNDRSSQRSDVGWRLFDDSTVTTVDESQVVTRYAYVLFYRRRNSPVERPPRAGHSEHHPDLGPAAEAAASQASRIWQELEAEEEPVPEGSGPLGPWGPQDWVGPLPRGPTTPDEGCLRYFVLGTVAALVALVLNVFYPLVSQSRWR
In short: (§1)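 HEK293T lysate (495 µg per sample, in Tris/CHAPS/IGEPAL buffer with protease inhibitors) was treated in triplicate with fragment at 200 µM or with DMSO for 3 h. It was then treated with Biotin-Ahx-Ub-VS (0.5 µM final) for 1 h. Labelled DUBs were NeutrAvidin-enriched, digested with LysC and trypsin, and run by diaPASEF LC-MS/MS. Spectronaut label-free quantities were global-median-normalised. Values are average log2 ratios fragment/DMSO by unpaired t-test, using proteins with ≥2 unique peptides.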

USP22 = biological target: T2, USP22 (UniProt Q9UPT9)
T2 sequence (whole entry): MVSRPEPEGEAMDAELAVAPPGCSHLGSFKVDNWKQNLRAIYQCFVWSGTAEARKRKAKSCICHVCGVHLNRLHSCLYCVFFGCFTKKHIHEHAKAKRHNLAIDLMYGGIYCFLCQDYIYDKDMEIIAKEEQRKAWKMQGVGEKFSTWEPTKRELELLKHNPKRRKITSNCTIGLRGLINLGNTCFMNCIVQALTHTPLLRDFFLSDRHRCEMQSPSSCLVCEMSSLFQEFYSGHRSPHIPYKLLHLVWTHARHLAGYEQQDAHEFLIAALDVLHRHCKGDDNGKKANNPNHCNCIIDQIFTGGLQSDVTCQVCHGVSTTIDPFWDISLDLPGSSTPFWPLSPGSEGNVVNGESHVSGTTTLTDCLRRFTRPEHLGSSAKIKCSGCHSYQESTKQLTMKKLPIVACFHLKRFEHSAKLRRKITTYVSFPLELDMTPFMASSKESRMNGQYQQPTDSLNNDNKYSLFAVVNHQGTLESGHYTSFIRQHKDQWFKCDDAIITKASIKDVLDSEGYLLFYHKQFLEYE
In short: as §1

USP24 = USP24 (UniProt Q9UPU5)
In short: as §1

USP25 = biological target: T3, USP25 (UniProt Q9UHP3)
T3 sequence (whole entry): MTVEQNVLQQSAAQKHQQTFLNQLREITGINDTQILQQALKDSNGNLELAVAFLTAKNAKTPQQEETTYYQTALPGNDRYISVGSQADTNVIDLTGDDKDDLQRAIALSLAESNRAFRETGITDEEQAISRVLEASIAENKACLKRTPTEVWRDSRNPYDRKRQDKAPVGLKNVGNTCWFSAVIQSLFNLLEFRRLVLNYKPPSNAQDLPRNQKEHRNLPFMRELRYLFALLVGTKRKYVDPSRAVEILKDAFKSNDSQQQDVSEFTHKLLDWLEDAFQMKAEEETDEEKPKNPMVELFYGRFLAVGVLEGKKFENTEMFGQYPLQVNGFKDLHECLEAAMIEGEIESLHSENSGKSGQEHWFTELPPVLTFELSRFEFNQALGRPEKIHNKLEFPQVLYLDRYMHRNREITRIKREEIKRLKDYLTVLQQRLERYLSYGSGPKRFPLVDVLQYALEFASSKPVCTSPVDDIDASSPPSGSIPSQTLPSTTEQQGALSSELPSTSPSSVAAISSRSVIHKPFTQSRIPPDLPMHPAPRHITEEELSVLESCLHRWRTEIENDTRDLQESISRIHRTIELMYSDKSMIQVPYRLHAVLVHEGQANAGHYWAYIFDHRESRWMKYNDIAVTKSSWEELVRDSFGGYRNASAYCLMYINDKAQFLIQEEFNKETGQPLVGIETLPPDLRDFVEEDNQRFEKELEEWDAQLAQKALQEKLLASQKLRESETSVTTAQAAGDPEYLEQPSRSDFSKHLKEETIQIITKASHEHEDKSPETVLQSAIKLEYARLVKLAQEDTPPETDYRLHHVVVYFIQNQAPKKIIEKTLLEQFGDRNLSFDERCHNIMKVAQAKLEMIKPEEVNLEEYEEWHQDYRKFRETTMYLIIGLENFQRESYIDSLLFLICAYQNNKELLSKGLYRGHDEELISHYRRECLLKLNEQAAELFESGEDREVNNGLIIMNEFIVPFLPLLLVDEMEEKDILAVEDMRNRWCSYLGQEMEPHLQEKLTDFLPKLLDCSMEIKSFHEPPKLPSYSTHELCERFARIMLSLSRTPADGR
In short: as §1

USP28 = biological target: T4, USP28 (UniProt Q96RU2)
T4 sequence (whole entry): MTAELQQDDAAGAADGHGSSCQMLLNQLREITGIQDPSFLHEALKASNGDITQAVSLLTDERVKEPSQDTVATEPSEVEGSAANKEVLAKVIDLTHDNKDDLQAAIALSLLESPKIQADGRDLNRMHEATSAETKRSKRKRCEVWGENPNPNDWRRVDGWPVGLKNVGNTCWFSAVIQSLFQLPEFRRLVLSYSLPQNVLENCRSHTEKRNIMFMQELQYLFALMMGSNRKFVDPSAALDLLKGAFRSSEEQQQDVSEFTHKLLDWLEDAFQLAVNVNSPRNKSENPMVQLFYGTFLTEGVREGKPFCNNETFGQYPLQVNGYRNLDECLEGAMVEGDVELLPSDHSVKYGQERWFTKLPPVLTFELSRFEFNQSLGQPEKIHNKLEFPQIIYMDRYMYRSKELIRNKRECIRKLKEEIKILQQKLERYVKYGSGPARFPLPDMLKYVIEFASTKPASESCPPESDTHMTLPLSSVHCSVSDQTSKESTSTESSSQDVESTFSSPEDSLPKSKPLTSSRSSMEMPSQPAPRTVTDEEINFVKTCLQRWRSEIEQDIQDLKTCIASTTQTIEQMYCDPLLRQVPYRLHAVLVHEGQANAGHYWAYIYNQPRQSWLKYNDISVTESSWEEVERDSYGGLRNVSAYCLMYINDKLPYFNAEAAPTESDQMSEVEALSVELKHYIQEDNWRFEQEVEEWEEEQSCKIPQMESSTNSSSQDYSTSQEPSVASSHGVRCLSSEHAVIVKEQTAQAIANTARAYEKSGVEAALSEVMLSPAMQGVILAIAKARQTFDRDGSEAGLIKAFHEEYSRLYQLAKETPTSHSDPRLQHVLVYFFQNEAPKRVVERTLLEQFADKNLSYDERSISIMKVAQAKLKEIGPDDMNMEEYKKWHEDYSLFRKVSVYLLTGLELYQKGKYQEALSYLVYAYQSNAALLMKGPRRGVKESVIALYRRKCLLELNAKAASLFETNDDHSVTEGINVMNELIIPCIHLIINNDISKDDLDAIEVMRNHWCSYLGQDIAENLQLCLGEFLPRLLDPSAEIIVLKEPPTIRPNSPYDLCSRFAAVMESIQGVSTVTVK
In short: as §1

Measured: log2 ratio of Biotin-Ahx-Ub-VS probe labelling

Chain of USP24 (Q9UPU5 whole entry): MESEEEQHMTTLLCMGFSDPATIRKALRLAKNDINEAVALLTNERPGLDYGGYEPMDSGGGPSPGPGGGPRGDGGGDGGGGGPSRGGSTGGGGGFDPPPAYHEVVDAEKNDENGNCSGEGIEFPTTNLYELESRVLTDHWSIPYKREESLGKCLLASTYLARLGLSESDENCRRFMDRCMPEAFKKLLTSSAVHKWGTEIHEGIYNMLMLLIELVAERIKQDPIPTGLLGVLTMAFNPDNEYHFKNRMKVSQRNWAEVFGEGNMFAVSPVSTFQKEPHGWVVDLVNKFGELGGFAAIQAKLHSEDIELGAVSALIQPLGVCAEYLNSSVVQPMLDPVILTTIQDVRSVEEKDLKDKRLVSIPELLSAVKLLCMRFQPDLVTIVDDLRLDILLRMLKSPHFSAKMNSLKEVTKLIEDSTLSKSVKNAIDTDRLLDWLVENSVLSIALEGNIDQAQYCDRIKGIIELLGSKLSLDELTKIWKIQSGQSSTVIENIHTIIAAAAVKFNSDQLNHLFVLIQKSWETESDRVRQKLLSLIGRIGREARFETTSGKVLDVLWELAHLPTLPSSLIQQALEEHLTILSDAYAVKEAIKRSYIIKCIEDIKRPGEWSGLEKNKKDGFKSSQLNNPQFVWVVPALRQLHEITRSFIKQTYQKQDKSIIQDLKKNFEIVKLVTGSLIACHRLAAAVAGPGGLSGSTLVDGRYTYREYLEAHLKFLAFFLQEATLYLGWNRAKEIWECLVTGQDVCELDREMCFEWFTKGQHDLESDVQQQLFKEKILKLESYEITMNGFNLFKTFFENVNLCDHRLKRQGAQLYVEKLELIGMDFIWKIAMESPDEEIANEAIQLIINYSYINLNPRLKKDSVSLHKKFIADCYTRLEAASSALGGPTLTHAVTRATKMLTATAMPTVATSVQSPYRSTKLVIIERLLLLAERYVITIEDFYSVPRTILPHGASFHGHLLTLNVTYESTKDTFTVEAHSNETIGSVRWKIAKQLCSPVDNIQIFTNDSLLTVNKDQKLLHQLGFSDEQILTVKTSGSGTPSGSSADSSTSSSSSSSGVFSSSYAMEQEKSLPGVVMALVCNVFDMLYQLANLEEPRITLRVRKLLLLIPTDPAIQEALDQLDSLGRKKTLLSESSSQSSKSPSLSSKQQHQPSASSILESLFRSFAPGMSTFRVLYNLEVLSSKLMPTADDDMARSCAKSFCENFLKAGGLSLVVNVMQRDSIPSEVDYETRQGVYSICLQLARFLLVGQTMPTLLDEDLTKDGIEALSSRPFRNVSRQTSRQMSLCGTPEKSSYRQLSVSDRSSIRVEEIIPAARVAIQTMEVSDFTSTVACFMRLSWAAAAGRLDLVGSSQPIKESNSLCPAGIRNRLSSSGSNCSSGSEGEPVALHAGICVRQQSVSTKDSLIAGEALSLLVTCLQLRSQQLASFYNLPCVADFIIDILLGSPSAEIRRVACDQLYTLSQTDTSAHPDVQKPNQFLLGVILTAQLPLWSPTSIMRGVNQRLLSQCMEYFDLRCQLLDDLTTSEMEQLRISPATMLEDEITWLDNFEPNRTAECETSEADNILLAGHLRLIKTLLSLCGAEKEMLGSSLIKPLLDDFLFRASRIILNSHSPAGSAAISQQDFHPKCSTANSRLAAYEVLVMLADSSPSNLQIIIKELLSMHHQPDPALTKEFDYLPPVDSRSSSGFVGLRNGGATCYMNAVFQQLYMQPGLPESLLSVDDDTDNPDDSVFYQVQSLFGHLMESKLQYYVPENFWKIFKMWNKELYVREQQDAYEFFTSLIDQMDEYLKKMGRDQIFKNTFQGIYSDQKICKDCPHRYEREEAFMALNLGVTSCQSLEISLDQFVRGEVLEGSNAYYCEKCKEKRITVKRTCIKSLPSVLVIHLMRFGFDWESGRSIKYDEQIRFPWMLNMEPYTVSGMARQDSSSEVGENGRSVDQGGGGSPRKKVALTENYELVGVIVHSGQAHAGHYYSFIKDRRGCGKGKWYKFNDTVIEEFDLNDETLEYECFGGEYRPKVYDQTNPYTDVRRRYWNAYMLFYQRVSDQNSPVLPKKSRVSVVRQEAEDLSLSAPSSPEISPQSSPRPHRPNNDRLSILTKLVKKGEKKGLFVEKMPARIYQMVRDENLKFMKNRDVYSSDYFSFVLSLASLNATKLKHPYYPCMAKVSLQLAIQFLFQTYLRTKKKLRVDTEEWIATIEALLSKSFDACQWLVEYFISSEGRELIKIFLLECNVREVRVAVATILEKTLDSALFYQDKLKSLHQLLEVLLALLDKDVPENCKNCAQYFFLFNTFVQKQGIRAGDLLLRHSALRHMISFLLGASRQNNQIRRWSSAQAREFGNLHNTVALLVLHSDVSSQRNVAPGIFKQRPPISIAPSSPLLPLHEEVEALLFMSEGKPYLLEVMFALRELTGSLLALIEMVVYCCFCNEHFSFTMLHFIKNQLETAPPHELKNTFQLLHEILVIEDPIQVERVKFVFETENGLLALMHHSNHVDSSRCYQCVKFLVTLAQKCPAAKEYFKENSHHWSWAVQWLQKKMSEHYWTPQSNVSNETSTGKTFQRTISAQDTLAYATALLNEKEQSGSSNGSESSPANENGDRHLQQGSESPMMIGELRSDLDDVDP

O=C(CCl)N1CCC(C(=O)N2CCCCCC2)CC1
inactive: USP19 -0.129 | USP22 -0.145 | USP24 -0.141 | USP25 -0.0854 | USP28 -0.307
